An excerpt weighted towards active compounds, which were near 12% of everything screened.
Insulin prom up = insulin promoter activators in MIN6 cells, imaging, high-content screening, mouse beta cells. MIN6 insulin promoter-GFP reporter; hits give high values. z-score at 5 µM. hit rate 0.3% among 190,000. AID 1625, 2009;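 active = z-score above 3 at 5 µM with at least 500 cells counted in the well; inconclusive = wells under 500 cells, flagged as cytotoxic or low count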
WT yeast gro inh = growth inhibition of WT strain, primary screen, mitochondrial fusion inhibitor project, WT and mutant strains, chemical genetic | mitochondrial fusion phenotypic screen | inhibition, % at 10 µM | hit rate 2.1% among 190,000; in the data active = inhibition above about 58%; tested in S. cerevisiae
KCC2 mod = KCC2 cotransporter modulators, thallium flux, primary screen, cell-based, HEK293 KCC2, FluoZin-2 fluorescence, MLSMR | Solute carrier family 12 member 5 (Homo sapiens), Q9H2X9 | KCC2 cells, thallium flux FluoZin-2 fluorescence | B-score of Tl+ flux slope (higher = more flux/activation; lower = inhibition) at 10 µM | hit rate 2.2% among 190,000 | AID 1456, 2008;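 active = thallium flux slope and its plate-corrected score both differing from the plate sample mean at a set confidence after two filtering rounds, in either direction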;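 also: slope of fluorescence scaled to starting intensity during 10 to 20 s after thallium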
Target sequence (Q9H2X9 whole entry, looked up): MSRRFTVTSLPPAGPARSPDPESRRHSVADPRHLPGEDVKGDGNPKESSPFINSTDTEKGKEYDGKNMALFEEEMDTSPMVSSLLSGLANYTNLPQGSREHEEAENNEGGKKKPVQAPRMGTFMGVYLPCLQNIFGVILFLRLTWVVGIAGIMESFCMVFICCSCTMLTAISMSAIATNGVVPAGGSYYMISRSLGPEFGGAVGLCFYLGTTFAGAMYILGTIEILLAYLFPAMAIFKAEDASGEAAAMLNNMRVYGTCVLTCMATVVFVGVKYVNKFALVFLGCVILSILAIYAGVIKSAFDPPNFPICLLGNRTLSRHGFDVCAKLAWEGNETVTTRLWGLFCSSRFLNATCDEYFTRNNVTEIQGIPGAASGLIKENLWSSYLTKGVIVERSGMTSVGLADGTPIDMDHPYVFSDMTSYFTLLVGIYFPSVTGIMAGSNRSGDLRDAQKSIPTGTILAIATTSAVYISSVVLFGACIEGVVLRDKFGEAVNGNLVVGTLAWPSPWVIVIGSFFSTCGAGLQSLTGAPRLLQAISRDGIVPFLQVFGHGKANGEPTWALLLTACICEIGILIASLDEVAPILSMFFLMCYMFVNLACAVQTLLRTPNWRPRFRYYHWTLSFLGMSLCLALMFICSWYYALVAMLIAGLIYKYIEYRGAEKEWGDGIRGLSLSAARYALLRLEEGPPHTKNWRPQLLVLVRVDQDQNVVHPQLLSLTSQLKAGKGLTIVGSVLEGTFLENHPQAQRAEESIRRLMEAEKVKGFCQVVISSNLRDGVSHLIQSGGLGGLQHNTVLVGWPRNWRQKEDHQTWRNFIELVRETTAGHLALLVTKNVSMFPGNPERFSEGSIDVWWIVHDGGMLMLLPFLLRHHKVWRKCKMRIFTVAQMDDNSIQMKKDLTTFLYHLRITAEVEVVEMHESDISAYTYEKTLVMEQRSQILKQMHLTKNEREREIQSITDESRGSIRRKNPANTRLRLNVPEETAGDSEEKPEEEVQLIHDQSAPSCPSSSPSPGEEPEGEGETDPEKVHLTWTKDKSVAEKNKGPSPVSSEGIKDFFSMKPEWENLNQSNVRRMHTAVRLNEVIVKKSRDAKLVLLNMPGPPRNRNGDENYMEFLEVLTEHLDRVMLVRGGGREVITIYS
Lmaj promast = Leishmania major promastigote growth inhibition, primary screen; Leishmania major promastigotes, resazurin fluorescence viability; inhibition, % at 10 µM; hit rate 9% among 200,000; in the data active = inhibition above about 50%;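 also: promastigotes grown with compound for 44 hours at 28 °C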
Insulin prom inh = inhibitors of insulin promoter-driven GFP, primary screen, imaging, TRM-6 cells (human fetal islet line), eGFP reporter, cell count | inhibition, % at 2 µM | hit rate 0.9% among 130,000 | AID 1273, 2008 | reporter expression induced with tamoxifen;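 active = inhibition above the mean plus 3 SD, with well images judged a real hit on visual review, cut at about 60% in these data, passing the limit was not always enough; inconclusive = inhibition over the cutoff but images rejected on review; inactive = inhibition not above the cutoff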
ROMK primary = ROMK potassium channel modulators, primary screen, cell-based, thallium flux, MLSMR library. ATP-sensitive inward rectifier potassium channel 1 (Homo sapiens), P48048. Tet-inducible ROMK, thallium flux fluorescence; actives lie on both sides. B-score at 10 µM. hit rate 2% among 130,000. AID 1918, 2009;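 active = signal ratio slope over the read window, or its plate-corrected B-score, at least 3 SD from the plate mean, either direction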;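 also: B-score of the F/F0 ratio slope over 7 to 12 s after thallium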
Large screens that a line does not name were inactive.

O=C(CNCc1cccs1)Nc1ccc(N2CCCCCC2)cc1	Lmaj promast 51 (no result: Insulin prom inh)
Cc1oc(C)c2c(=O)ccc3c(c12)OC(N)=C(C#N)C3c1ccc(F)cc1 (stereo not drawn)	Lmaj promast 60 (no result: Insulin prom up, ROMK primary)
COc1ccc(Nc2nc(-c3c(C)nc4ncccn34)cs2)cc1	ROMK primary 3.14
O=C(Nc1cccc(S(=O)(=O)N2CCCCC2)c1)c1ccc(S(=O)(=O)C(F)F)cc1	none (no result: Insulin prom inh)
N#CCSc1nc2c(sc(=S)n2Cc2ccco2)c(=O)n1-c1ccc(F)cc1	Lmaj promast 95.5 (no result: KCC2 mod)
Cc1cc(C)n(-c2ccc(F)cc2CN2CCN(C3CCCC3)C(CCO)C2)n1 (stereo not drawn)	none (no result: Insulin prom inh)
COc1ccccc1-c1nc2n(n1)C(c1ccc(Cl)cc1)C(C(N)=O)=C(C)N2 (stereo not drawn)	none (no result: Insulin prom up, ROMK primary)
COc1ccc(O)c(C2=Nc3ccccc3N=C(c3ccco3)C2)c1	none (no result: KCC2 mod, ROMK primary)
CCNc1nc(NC(C)C)nc(N(C#N)CCOc2ccc(Cl)cc2Cl)n1	WT yeast gro inh 80.0, Lmaj promast 96.8 (no result: KCC2 mod, ROMK primary)
CCOC(=O)c1ccc(NC(=O)COc2ccc(CNC3CCCCC3)cc2OC)cc1	Lmaj promast 94 (no result: Insulin prom inh)
N#C/C(=C/c1cn(-c2ccccc2)nc1-c1cccc(OCc2ccccc2)c1)C(=O)NCCCn1ccnc1	Lmaj promast 100 (no result: ROMK primary)
CCOC(=O)C1=C(N)OC2=C(C(=O)CC(C)C2)C1c1cccnc1 (stereo not drawn)	Lmaj promast 70
COc1cccc(-c2cc(C(=O)N3N=C(C)CC3(O)C(F)F)c3ccccc3n2)c1 (stereo not drawn)	none (no result: Insulin prom up)
Cc1ccc(-n2c(C)cc(C3=NNC(=NC4CC4)SC3)c2C)cc1C	WT yeast gro inh 77.9, Lmaj promast 87.1 (no result: Insulin prom inh, ROMK primary)
Cc1ccc(CCNC(=O)CN(C)S(=O)(=O)c2cnc[nH]2)cc1	none (no result: ROMK primary)
Cc1ccc(C)c(N2CCN(C(=O)c3ccc4nc(-c5ccco5)c(-c5ccco5)nc4c3)CC2)c1	Lmaj promast 82 (no result: ROMK primary)
CC[n+]1c(/C=C/N(C)c2ccccc2)oc2ccccc21	Lmaj promast 100 (no result: ROMK primary)
Cc1ccc(NC(=S)NCCSc2ccc(Cl)cc2)c(C)c1	WT yeast gro inh 73.3 (no result: ROMK primary)
CC1=NN(c2nc(-c3ccccc3)cs2)C(=O)C1	none (no result: KCC2 mod, ROMK primary)
CC(C)C(=O)Nc1ccc([N+](=O)[O-])c(C(F)(F)F)c1	Insulin prom inh 87
CCn1c(=O)n(CC)c2cc(N)ccc21	none (no result: Insulin prom inh)
CC1CCCCN1c1nc(-c2ccncc2)nc2ccccc12 (stereo not drawn)	WT yeast gro inh 59.3, Lmaj promast 80.9
COc1ccccc1N(C(=O)NCc1ccccc1)C1=NCC(C)S1 (stereo not drawn)	Lmaj promast 57 (no result: Insulin prom inh, ROMK primary)
CCOC(=O)c1c(C)[nH]c(C(=O)COC(=O)C2=NNC(=O)CC2)c1C	none
CCCS(=O)(=O)N1CCN(C(=O)c2ccccc2F)CC1	none (no result: KCC2 mod, ROMK primary)
O=C(CCCN1C(=O)/C(=C/c2cccs2)SC1=S)Nc1cccnc1	none (no result: Insulin prom inh)
Cc1ccccc1NS(=O)(=O)c1cc(C(N)=O)ccc1C	none
CC(C)(C)[C@@H]1C=C(C(=O)NC2CC2)O[C@H](OCc2ccc(CO)cc2)C1	Lmaj promast 99 (no result: Insulin prom inh, ROMK primary)
CCCCCC/C(C)=C1/SC(=S)NC1=O	WT yeast gro inh 86.4, KCC2 mod 53.4 (no result: ROMK primary)
Cc1cc(OCc2cccc(Cl)c2)c(C)cc1CN1CCOCC1	WT yeast gro inh 70, Lmaj promast 81 (no result: Insulin prom inh)
O=C(O)c1cccc(NS(=O)(=O)c2ccc3c(c2)C(=O)c2ccccc2C3=O)c1	none (no result: WT yeast gro inh, Lmaj promast, Insulin prom inh, ROMK primary)
OCC1(Cc2ccccc2)CCN(Cc2cnc(-c3cccc4ccccc34)nc2)CC1	none (no result: Insulin prom inh)
Cc1cc(OCC(=O)Nc2ccc(S(=O)(=O)NC3=NCCCCC3)cc2)c(C(C)C)cc1Cl	Lmaj promast 71 (no result: ROMK primary)
O=S(=O)(NCc1ccccc1)c1ccc(S(=O)(=O)N(Cc2ccccn2)C2CCCC2)cc1	none (no result: Insulin prom up)
Cc1ccc2cc(CN(Cc3ccc(F)cc3)Cc3nnnn3C3CCCC3)c(=O)[nH]c2c1	Lmaj promast 81

Source: PubChem BioAssay
